The panel holds about 83,000 compounds, 20% with a hit somewhere; the sample as a whole holds those more often.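 96-well plates, one dose, 48 hours. Percent growth reported; active if below 10.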 Values without a mark were called inactive. Calls of active or inactive are those of the source.

The test system of this assay is MDA-MB-468 breast. As to the kind of experiment: NCI-60 one-dose screen, 48 h (100 = growth as untreated, 0 = no growth, -100 = all killed). As to conditions: 10 µM unless noted.
`COc1cc(/C=C/C(=O)c2ccc(N3CCN(C)CC3)cc2)ccc1F`: the growth is 35%.
The figure for `O=C(NNC(=O)c1ccc([N+](=O)[O-])cc1)c1ccc([N+](=O)[O-])cc1` is 109%; for `O=C1CC(N2C(=O)/C(=C/C(Cl)=C\c3ccc([N+](=O)[O-])cc3)SC2=S)C(=O)N1c1ccc(Cl)cc1` (stereo not given) it is -6.24% (active).
Take `CCN1C/C(=N\S(=O)(=O)c2ccccc2)N(CC)C1=S`: the growth is 97.7%.
The figure for `C=C1CCC2C(C)(COC(=O)CC)C(OC(=O)CC)CCC2(C)C1C/C=C1/C(=O)OCC1OC(=O)CC` (stereo not given) is -48.5% (active); for `NC1=NC(SCc2ccccc2CCl)c2ncn(Cc3ccccc3CCl)c2N1` (stereo not given) it is -33.2% (active); for `CC(=O)C1CC(C)CCC1C(C)C` (stereo not given) it is -8.03% (active).
Consider `CCn1c(SC/C(=N/O)c2ccccc2)nnc1-c1ccccc1`, for which the growth was 108%.
Take `N#Cc1c(Oc2ccc([N+](=O)[O-])cc2)nc2sc3cc(Cl)ccc3n2c1=N`: the growth was -39.8% (active).
As to `CC(C)(C)[Si](C)(C)OC1[C@@H](O[Si](C)(C)C(C)(C)C)[C@@H](CNC(=O)NC(=O)CCl)O[C@H]1n1cnc2c(NC(=O)Nc3ccccc3)ncnc21` (stereo not given in full), the growth was -64.6% (active).
`NC(CSC(c1ccccc1)(c1ccccc1)c1ccccc1)C(=O)NCC(=O)O` (stereo not given): the growth is 55%.
The figure for `O=C(c1ccccc1O)N1CCCC1` is 94.1%; for `Cc1c(Br)cccc1NC(=O)c1sc2nc3c(cc2c1N)CN(Cc1ccccc1)CC3` it is 16.8%.
Regarding `CCCCCCCCCCCCCCCCN(CC)CC`, the growth was -85.3% (active).
In the case of `N#CC1=C(Nc2ccccc2Cl)SC(c2ccccc2O)NC1=O` (stereo not given) it was 122%.
Regarding `O=C(Nc1ccc(N2CCOCC2)cc1)Nc1ccc2c(ccn2C(=O)c2cccc(F)c2)c1`, the growth is 27.5%.
Consider `Cc1cccc(NC(c2cc3cccc4ccc5cccc2c5c43)c2nnnn2C(C)(C)C)c1C` (stereo not given), for which the growth is -10.3% (active).
The figure for `Cc1nccc2c3ccc(OCc4cn(Cc5ccc(Br)cc5)nn4)cc3n(CCCc3ccccc3)c12` is 93.4%; for `O=C(/C=C\c1ccc(NCc2ccc(C(=O)O)cc2)cc1)CCl` it is 76.7%.
The figure for `OCCCCc1nccc2c1[nH]c1ccccc12` is 92.9%; for `COc1cc(-c2nc(SCCC(C)C)nc(Nc3ccc(F)cc3)c2C#N)cc(OC)c1OC` it is 96.8%.
In the case of `CCCCn1c(=O)c2c(nc3n2CCCN3CCc2ccc(OCC(=O)NCCN(CC)CC)cc2)n(CCCC)c1=O` it was 43.7%; in that of `O=C(CC(CC(=O)c1ccccc1)c1ccccc1O)c1ccccc1`, 100%.
As for `Cc1ccc(Cl)cc1NC(=O)CCl`, the growth is 73.5%.
Take `Nc1ncc(-c2ccc3ncnc(Nc4cccc(Cl)c4)c3c2)cn1`: the growth was -26.4% (active).
